# Compound activity from PubChem BioAssay.
# Rows were chosen to be rich in hits. Some 2.7% of all compounds tested hit in one or more screens of this group.
# CFTR F508del cor: correctors of CFTR F508del function in bronchial epithelial cells; CFBE cells, YFP halide quenching; stimulated with forskolin plus potentiator P3; % fluorescence drop versus neutral controls; activity (quench increase), % at 7.58 µM; 0.36% of 350,000 active; AID 720511;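 active = mean added fluorescence quench of at least 8% versus neutral control, with both replicates also reaching 8%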;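 also: cells transiently co-express mutant CFTR-F508del with the halide-sensitive YFP; corrector assay measuring rescue of mutant channel to the surface after 24 h compound exposure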
# SKN-1 inh: inhibitors of C. elegans SKN-1; C. elegans VP596 Pgst-4::GFP/RFP ratio, acrylamide-induced, 24 h; inhibition, % at 21.8 µM; 0.49% of 360,000 active; AID 624304;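 active = interference check ratio from 0.5 to 1.5 plus GFP to RFP signal ratio inhibition reaching or exceeding a fixed threshold, cut at about 30% in these data, passing the limit was not always enough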
# ATG4B inhibitor: inhibitors of human ATG4B cysteine protease; ATG4B cleavage of LC3-PLA2, NBD-HPC fluorescence, 1 h; Q9Y4P1; inhibition, % at 8.33 µM; 0.51% of 340,000 active; in the data active = inhibition above about 40%
# NRP1-CendR mod: modulators of CendR peptide binding to human neuropilin-1; 0.85% of 360,000 active; inhibition, % at 25 µM; FAM-RPARPAR peptide binding to NRP-1, fluorescence polarization; O14786; AID 602438;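 active = inhibition or corrected inhibition above about 18%, plus a signal ratio from 0.5 to 1.5, limit read from the data, passing the limit was not always enough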
# MPTP block: inhibitors of mitochondrial permeability transition pore; inhibition, % at 10 µM; isolated mouse mitochondria, Ca2+ swelling absorbance, 30 min; 1.4% of 360,000 active;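 active = inhibition of 50% or more, scaled per plate between neutral and stimulator controls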;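 also: 0% = DMSO wells given calcium and 100% = 1 mM EGTA wells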
# Starred values were filed as active, the others as inactive; · = no result given.
SMILES,CFTR F508del cor,SKN-1 inh,ATG4B inhibitor,NRP1-CendR mod,MPTP block
O=c1oc(/C=C/c2ccccc2)nc2sc3c(c12)CCC3,·,-12,0,25*,-1
Cc1ccc(NC(=O)c2cc(N3C(=O)C4CCCCC4C3=O)ccc2N2CCOCC2)cc1 (stereo not drawn),1,4,-14,25*,1
O=C(NCc1n[nH]c(=S)n1-c1ccc(F)cc1)c1ccc(S(=O)(=O)N2CCOCC2)cc1,2,38*,-18,-2,0
O=C(c1cnccn1)N1CC(=O)N2[C@H](CO)[C@@H](c3ccc(C#CC4CCCC4)cc3)[C@H]2C1,-1,·,·,·,·
O=C(CSC1=NCCN1)Nc1cccc([N+](=O)[O-])c1,10*,-3,-7,-2,0
O=C(C[C@H]1C[C@H]2c3cc(NC(=O)c4ccc5c(c4)OCO5)ccc3O[C@H]2[C@@H](CO)O1)NC1CCCCC1,-2,·,·,·,·
O=C1C=CC(=O)c2c(O)c(N3CCN(CCOCCO)CC3)c(Br)c(O)c21,-4,47*,18,65*,7
COc1cc(/C=N/NC(=O)Cc2csc(C)n2)ccc1OCC(C)C,-4,-1,-1,7,1
CC(C)OC(=O)c1ccc(NC(=O)c2ccccc2)cc1,·,32,-4,35*,-5
COc1ccccc1-n1c(=O)c(C#N)c(-c2ccc([N+](=O)[O-])cc2)c2cc(C(=O)c3cc(F)ccc3O)cnc21,2,-3,-4,2,-1
CCOC(=O)CSc1nc2nc(C)cc(C)n2n1,0,-4,0,-8,-2
C[C@@H]1CN([C@H](C)CO)C(=O)c2c(c3ccccc3n2C)-c2ccccc2CO[C@H]1CN(C)C(=O)Nc1cccc(Cl)c1Cl,1,·,·,·,·
C[C@@H]1CN([C@@H](C)CO)C(=O)c2cc(NC(=O)CCCCCC(=O)Nc3ccccc3N)ccc2O[C@H]1CN(C)Cc1ccc(C(F)(F)F)cc1,-3,·,·,·,·
C/C(CCc1oc2ccc(Br)cc2c1-c1ccc(C)o1)=N/O,·,-2,35,6,4
Cc1ccc(Nc2nc(N)nc(CN3CCN(c4ccccc4)CC3)n2)cc1Cl,·,33,-15,-12,-2
COc1ccc2c3c(n(C)c2c1)[C@H](CO)N(Cc1ccncc1)CC31CCN(C(=O)C2CCCCC2)CC1,4,·,·,·,·
CNS(=O)(=O)c1cccc(C(=O)OCC(=O)c2cc(C)n(CC3CCCO3)c2C)c1 (stereo not drawn),25*,4,-3,18,0
O=[N+]([O-])c1cc2c(cc1Br)-c1ccccc1C2,1,52*,·,2,-1
COc1ccc(CNC(=O)Cn2ccc(N)nc2=O)cc1,-4,5,3,32*,0
Cc1cccc(NC(=S)N/N=C/c2cccc(O)c2)c1C,11*,2,-18,-12,4
CCOC(=O)c1c(C)[nH]c(C(=O)COC(=O)c2oc3ccc(OC)cc3c2C)c1C,·,37*,-18,0,5
CC1(C)CCC/C(=C\c2ccccc2)C1=O,0,1,2,20*,-2
COc1ccccc1NC(=O)CN1CCN(C2c3ccccc3-c3ccccc32)CC1,·,37*,-3,2,0
COc1ccc2c3c(n(C)c2c1)[C@H](CO)N(C(=O)c1cnccn1)CC31CN(C)C1,1,·,·,·,·
CCn1cc(C(=O)N2CCN(Cc3ccc4c(c3)OCO4)CC2)c(=O)c2ccc(C)nc21,·,-6,2,-2,-8
SMILES,CFTR F508del cor,SKN-1 inh,ATG4B inhibitor,NRP1-CendR mod,MPTP block
Cc1c(Cl)c(-c2n[nH]c(=S)n2-c2ccc(F)cc2)nn1C,·,30*,-4,7,1
CCOc1cc(-c2ccc(N)c(OCC)c2)ccc1N,·,8,-10,43*,0
CC(C)c1ccc(OCC(=O)NCc2ccccc2)cc1,1,-16,1,52*,0
Cc1c(C(=O)N2CCN(S(=O)(=O)c3ccccc3F)CC2)oc2c(Cl)cccc12,1,45*,-10,-2,-1
COc1ccc(C(=O)/C=C/c2ccccc2)c(OC)c1,-1,14,3,-16,1
CCN1CCN(c2ncnc3c2c(-c2ccccc2)cn3-c2ccc(F)cc2)CC1,-2,52*,8,-4,13
COc1ccc(S(=O)(=O)N(C)C[C@H]2OCCCC[C@@H](C)Oc3ccc(NS(=O)(=O)c4cn(C)cn4)cc3C(=O)N([C@@H](C)CO)C[C@H]2C)cc1,2,·,·,·,·
CN(C)c1cc(N/N=C\c2ccccc2)nc(N(C)C)n1,-1,14,5,35*,1
C[C@@H](C(=O)Nc1cccnc1)n1c(=O)[nH]c2ccccc2c1=O,0,4,-7,35*,-1
CC(Oc1ccc(Cl)cc1Cl)C(=O)Nc1cccnc1 (stereo not drawn),·,-13,6,26*,1
CCOC(=O)c1c(NC(=O)Cn2nnc3ccccc32)sc2c1CCC(C)C2 (stereo not drawn),·,11,1,10,4
COCCCNC(=O)/C=C/[C@H]1O[C@@H](n2cnc3c(NC(=O)c4ccccc4)ncnc32)[C@H](O)[C@@H]1O,0,8,·,-1,-1
O=C(CCC(=O)N1CCOc2ccc(Cl)cc21)N1CCN(c2ccccn2)CC1,8.3*,10,-4,1,-1
COC(=O)[C@@]12CCCCN1[C@H](c1ccc(-c3ccc4c(c3)OCO4)cc1)[C@H]1C(=O)N(C)C(=O)[C@H]12,2,5,-9,30*,0
COCCn1c(SCC(=O)Nc2ccccc2OC)nc2c([nH]c3ccccc32)c1=O,0,-22,-1,26*,1
COc1cc2c(c(OC)c1OC)-c1ccc(SC)c(=O)cc1C(NC(=O)c1ccccc1)CC2 (stereo not drawn),0,-7,5,0,0
CCCSC1=C(C#N)C(c2ccc(OC)cc2)C2=C(CC(C)(C)CC2=O)N1 (stereo not drawn),·,7,-7,0,-5
CCCNC(=O)Nc1ccc2c(c1)C(=O)N(C)C[C@@H](OC)[C@@H](C)CN(CCC)[C@H](C)CO2,-1,·,·,·,·
CCC(C)NC(=O)CSc1nc(-c2cccs2)cc(C(F)(F)F)n1 (stereo not drawn),·,15,-8,-3,2
CC(C)C1COC(c2cccc3ccccc23)=N1 (stereo not drawn),3,37*,-5,8,0
COCCNC(=O)CN1CCCCCC1,1,-1,-4,26*,0
C[C@@H]1CN([C@H](C)CO)C(=O)c2cc(NS(=O)(=O)c3ccc(Cl)cc3)ccc2O[C@@H](C)CCCCO[C@H]1CN(C)S(=O)(=O)c1ccc(Cl)cc1,0,·,·,·,·
Nc1nnc(Cc2ccc(Cl)cc2)s1,·,-12,7,-4,-2
O=C(O)CC12CC3CC(C1)CC(n1ncc(NCC4CCCO4)c(Cl)c1=O)(C3)C2 (stereo not drawn),-1,-3,-4,25*,1
CC(C)C[C@H](NC(=O)c1[nH]cnc1C(=O)N[C@@H](Cc1ccccc1)C(=O)OCc1ccccc1)C(=O)OCc1ccccc1,1,-6,0,20*,1
Cc1ccc(S(=O)(=O)N(C)C)cc1NC(=O)CN1C(=O)NC2(CCCCCC2)C1=O,7,14,4,13,-1
